Results on 16 compounds are retold here after PubChem BioAssay (NCATS).

A short description of test [1]: Quantitative High-Throughput drug screen in 47 multiple myeloma cell lines against the NCATS MIPE library collection: MM1S_ATCC cell viability assay (AID 1918980). Note: nearly all actives have a fitted effect of over 45% in size. In outline:
(§1)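 ATP-based luminescence (CellTiter-Glo, 5 min RT incubation) quantified surviving cells following two days' treatment with MIPE 4.0 agents at 37 °C, 5% CO2.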

Test [2] can be described thus: Quantitative High-Throughput drug screen in 47 multiple myeloma cell lines against the NCATS MIPE library collection: MM1R_ATCC cell viability assay (AID 1918981). Note: nearly all actives have a fitted effect of over 35% in size. The essentials: as §1
A short description of test [3]: Quantitative High-Throughput drug screen in 47 multiple myeloma cell lines against the NCATS MIPE library collection: LP1_DSMZ cell viability assay (AID 1918982). Note: nearly all actives have a fitted effect of over 35% in size. In outline:
as §1

Test [4] is described as follows: Quantitative High-Throughput drug screen in 47 multiple myeloma cell lines against the NCATS MIPE library collection: KMS28PE_JCRB cell viability assay (AID 1918983). Note: nearly all actives have a fitted effect of over 35% in size. In outline:
as §1

Test [5] in a line: Quantitative High-Throughput drug screen in 47 multiple myeloma cell lines against the NCATS MIPE library collection: L363_DSMZ cell viability assay (AID 1918984). Note: nearly all actives have a fitted effect of over 40% in size. In outline:
as §1

The nature of test [6]: Quantitative High-Throughput drug screen in 47 multiple myeloma cell lines against the NCATS MIPE library collection: KMS34_JCRB cell viability assay (AID 1918985). Note: nearly all actives have a fitted effect of over 40% in size. The essentials:
as §1

Test [7] in a line: Quantitative High-Throughput drug screen in 47 multiple myeloma cell lines against the NCATS MIPE library collection: OCIMY7_PLB cell viability assay (AID 1918987). Note: nearly all actives have a fitted effect of over 65% in size. Particulars: OCI-MY7 myeloma viability, CellTiter-Glo ATP, 48 h; viability (% of DMSO): at 45.8 µM (top of the series). In outline:
as §1
Background: In ATP-based viability assays light output follows the ATP content of the culture.

A short description of test [8]: Quantitative High-Throughput drug screen in 47 multiple myeloma cell lines against the NCATS MIPE library collection: SKMM1_PLB cell viability assay (AID 1919863). Note: nearly all actives have a fitted effect of over 35% in size. Particulars: SKMM1 myeloma viability, CellTiter-Glo ATP, 48 h; viability: stronger effect = lower value. In outline: as §1
Test [9] can be described thus: Quantitative High-Throughput drug screen in 47 multiple myeloma cell lines against the NCATS MIPE library collection: OCIMY5_PLB cell viability assay (AID 1918988). Note: nearly all actives have a fitted effect of over 65% in size. In outline:
as §1

The nature of test [10]: Quantitative High-Throughput drug screen in 47 multiple myeloma cell lines against the NCATS MIPE library collection: OPM1_PLB cell viability assay (AID 1918989). Note: nearly all actives have a fitted effect of over 40% in size. The essentials: as §1

Results filed as inconclusive are left out. Values without a mark were called inactive. The source made the active and inactive calls. Calls come from the whole dose curve; as a rule, active = well fitted cell-killing curve with a large enough effect; inconclusive = small, poorly fitted or top-dose-only effect, or effect the other way; inactive = no such curve, though single readings can be large or run the other way.
Potency is the fitted concentration of half-maximal effect.

`CCS(=O)(=O)Nc1ccc2[nH]c(O)c(C(=Nc3ccc(CN4CCCCC4)cc3)c3ccccc3)c2c1`: the Potency was 0.469 µM (active) in [1]; 0.526 µM (active) in test [2]; 7.43 µM (active) in test [3]; 1.05 µM (active) in test [4]; 0.0526 µM (active) in test [5]; 0.935 µM (active) in [6]. The Potency was 0.0662 µM (active) in [7] and 5.9 µM (active) in test [8].

In the case of `CCOc1cc2c(c(F)c1OCC)C(=N)N(CC(=O)c1cc(N3CCOCC3)c(OC)c(C(C)(C)C)c1)C2`, the Potency in test [1] was 14.8 µM (active); in test [2], 20.9 µM (active); in test [3], 16.6 µM (active); in test [4] it was 20.9 µM (active); in [6] it was 23.5 µM (active); in [7], 7.43 µM (active). Besides, the Potency in test [9] was 16.6 µM (active); in test [10], 14.8 µM (active); in test [8], 20.9 µM (active).

As to `COc1ccc(S(=O)(=O)Nc2cccnc2Nc2ccc(O)cc2)cc1`, the Potency is 0.209 µM (active) in test [1]; 0.105 µM (active) in [2]; 0.148 µM (active) in test [3]; 0.105 µM (active) in [4]; 0.0469 µM (active) in test [6]; 0.0372 µM (active) in test [7]. Moreover, the values for the Potency in test [10] and in test [8] were 0.235 µM (active) and 0.0372 µM (active), respectively. The Potency result in test [5] was “inactive”.

Take `O=c1ccn([C@@H]2O[C@H](CO)[C@H](O)[C@@H]2F)c(=O)[nH]1`: the Potency in test [1] is 5.26 µM (active). The Potency result in test [2], in test [3], in [4], in test [5], in test [6] and in test [9] was “inactive” in each case. Besides, in [10], the Potency entry is “inactive”. Besides, in test [8], the viability is 118%.

In the case of `CCNC(=O)Nc1ccc(-c2nc3c(c(N4CCOC[C@H]4C)n2)CCN(C2COC2)C3)cc1`, the Potency in test [1] is 1.05 µM (active); in test [2] it was 1.05 µM (active); in [3] it was 0.0372 µM (active); in test [4], 0.833 µM (active); in test [5], 0.209 µM (active); in test [6], 1.05 µM (active). The Potency in test [9] was 1.66 µM (active); in [10], 1.18 µM (active); in test [8], 0.935 µM (active).

`Oc1cc2c(cc1O)C1c3ccc(O)c(O)c3OCC1(O)C2` (stereo not given): in test [1], the Potency was 9.35 µM (active). Besides, the Potency result in test [2], in test [3], in test [4], in test [6], in [7] and in [9] was “inactive” each time. Besides, the Potency entry in [10] is “inactive”. For the same compound, in [8], the viability was 120%.

For `N#CC(=C(O)c1ccc(Cl)cc1Cl)c1nc2cc(Cl)ccc2c(=O)[nH]1`, the Potency result in test [1], in test [2], in test [3], in test [4], in [5] and in [7] was “inactive” in each case. The Potency result in [10] was “inactive”.

Regarding `CC(=O)O[C@H]1C[C@@H]2CC[C@H]3[C@H]4C[C@H]([N+]5(C)CCCCC5)[C@@H](OC(C)=O)[C@@]4(C)CC[C@@H]3[C@@]2(C)C[C@H]1N1CCCCC1`, the Potency in [1] is 6.62 µM (active); in [4], 0.332 µM (active). The Potency result in test [2], in [3], in test [5], in [7] and in [10] was “inactive” each time. Further, the viability in test [8] was 143%.

Turning to `C[C@H](CCC(=O)O)[C@H]1CCC2C3C[C@H](O)[C@@H]4C[C@H](O)CC[C@]4(C)C3CC[C@@]21C` (stereo not given in full), the Potency result in test [1], in test [2], in [3], in [4], in [5] and in test [6] was “inactive” throughout. The Potency entry in test [9] and in test [10] was “inactive” throughout. For the same compound, the viability in [8] was 96.1%.

Consider `COC(=O)[C@@H]1[C@H]2C[C@@H]3c4[nH]c5ccccc5c4CCN3C[C@@H]2CC[C@@H]1O`, for which the Potency result in test [1], in test [2], in [3], in test [4], in test [5] and in [7] was “inactive” in each case. Moreover, the Potency entry in test [10] is “inactive”.

For the compound `C=CC(=O)Nc1cccc(Nc2nc(NC3CCC(N(C)C)CC3)nc3c2ncn3C(C)C)c1` (stereo not given), the Potency in test [1] was 0.0418 µM (active); in [2] it was 0.187 µM (active); in test [3] it was 0.372 µM (active); in test [4] it was 0.469 µM (active); in [6], 1.05 µM (active); in [7] it was 0.0743 µM (active). In addition, the results for the Potency in test [9], in test [10] and in test [8] were 0.0526 µM (active), 0.469 µM (active) and 0.935 µM (active), respectively.

Regarding `CN[C@@H]1C[C@H]2O[C@@](C)([C@H]1OC)n1c3ccccc3c3c4c(c5c6ccccc6n2c5c31)C(=O)N[C@H]4O`, the Potency is 0.332 µM (active) in test [1]; 0.372 µM (active) in test [2]; 1.05 µM (active) in test [3]; 0.833 µM (active) in [4]; 0.372 µM (active) in [6]; 0.0235 µM (active) in test [7]. In addition, the figures for the Potency in [10] and in [8] were 0.0935 µM (active) and 5.9 µM (active), respectively.

Regarding `C[C@H](NC(=O)Cc1cc(F)cc(F)c1)C(=O)N[C@H](C(=O)OC(C)(C)C)c1ccccc1`, the Potency entry in [1], in test [2], in test [3], in [4], in [5] and in test [10] was “inactive” in each case. In addition, in test [8], the viability is 105%.

Regarding `CCOC(=O)[C@H](CCc1ccccc1)N[C@@H](C)C(=O)N1[C@@H](C(=O)O)C[C@H]2CCC[C@@H]21`, the Potency in [1] is 2.64 µM (active); in test [2], 16.6 µM (active); in test [3] it was 20.9 µM (active); in [4], 23.5 µM (active); in test [5], 7.43 µM (active); in test [6] it was 26.4 µM (active). The Potency in test [9] is 14.8 µM (active); in test [10], 5.26 µM (active).

As to `CC(=O)N[C@H]1[C@@H]([C@H](O)[C@H](O)CO)OC(C(=O)O)=C[C@@H]1N=C(N)N`, the Potency entry in [1], in [2], in test [3], in test [4], in [5] and in test [6] was “inactive” throughout. Moreover, the Potency entry in test [10] is “inactive”.

For the compound `Nc1cccc2c1C(=O)N(C1CCC(=O)NC1=O)C2=O` (stereo not given), the Potency in [1] is 0.526 µM (active); in test [2] it was 2.09 µM (active); in [4], 0.0833 µM (active); in test [6] it was 0.0021 µM (active); in [9], 10.5 µM (active). Also, the Potency result in test [3] and in test [5] was “inactive” in each case.

What is called viability is a read-out of living cells in per cent, often relative to untreated cells.
